High-throughput results as filed in PubChem BioAssay.
TGFb SMAD3 inh – blocks TGF-b signaling; HepG2 CAGA-GFP TGF-b/SMAD3 reporter, GFP fluorescence, 18 h; TGF-beta stimulated, 500 pg/mL final; Potency, µM (highest dose often 46.1 µM), inactives show at the highest dose activity, negative = inhibition, actives largely listed as inhibitors; 1.2% of 410,000 active; AID 588855; note: potency is the fitted concentration of half-maximal effect; % is set by controls: 0 for no effect and ±100 for the full control effect; nearly all actives have a fitted effect of over 65% in size
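Read-out: total well GFP (ex488/em500-530) summed from mean per-cell fluorescence. Cells: HEPG2 CAGA-GFP, 1% FBS DMEM, 18 h at 37 degrees C with 500 pg/mL final TGF-beta. Unstimulated wells served as the full-inhibition control; stimulated DMSO wells = 0%.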
HepG2 viability – counter-screen for TGF-b inhibitors: cytotoxicity in HepG2 cells | HepG2 CAGA-GFP viability, ATP luminescence, 18 h | Potency, µM (titrated, usually from 46.1 µM), without a hit: at the top dose activity change, negative = cytotoxicity, usual class: cytotoxic | 0.76% of 410,000 active; note: potency is the fitted concentration of half-maximal effect
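CellTiter-Glo luminescence gave cytotoxicity after 18 hours at 37 degrees C. The cells were HepG2 CAGA-GFP in 1% FBS DMEM, stimulated with 500 pg/mL TGF-beta after compound addition. %Activity was normalised to no-cell wells (complete cell-killing) and DMSO (no toxicity), and curves were fitted and classified.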
TDP1 block – blocks human tyrosyl-DNA phosphodiesterase 1 | Q9NUW8 | recombinant TDP1, AlphaScreen DNA substrate cleavage | Potency, µM (series often up to 130 µM), for the others: at the top dose activity change, negative = inhibition, hits mostly inhibitors | 0.28% of 350,000 active; note: potency is the fitted concentration of half-maximal effect; % is set by controls: 0 for no effect and ±100 for the full control effect; nearly all actives have a fitted effect of over 40% in size
Target sequence (Q9NUW8 whole entry, looked up): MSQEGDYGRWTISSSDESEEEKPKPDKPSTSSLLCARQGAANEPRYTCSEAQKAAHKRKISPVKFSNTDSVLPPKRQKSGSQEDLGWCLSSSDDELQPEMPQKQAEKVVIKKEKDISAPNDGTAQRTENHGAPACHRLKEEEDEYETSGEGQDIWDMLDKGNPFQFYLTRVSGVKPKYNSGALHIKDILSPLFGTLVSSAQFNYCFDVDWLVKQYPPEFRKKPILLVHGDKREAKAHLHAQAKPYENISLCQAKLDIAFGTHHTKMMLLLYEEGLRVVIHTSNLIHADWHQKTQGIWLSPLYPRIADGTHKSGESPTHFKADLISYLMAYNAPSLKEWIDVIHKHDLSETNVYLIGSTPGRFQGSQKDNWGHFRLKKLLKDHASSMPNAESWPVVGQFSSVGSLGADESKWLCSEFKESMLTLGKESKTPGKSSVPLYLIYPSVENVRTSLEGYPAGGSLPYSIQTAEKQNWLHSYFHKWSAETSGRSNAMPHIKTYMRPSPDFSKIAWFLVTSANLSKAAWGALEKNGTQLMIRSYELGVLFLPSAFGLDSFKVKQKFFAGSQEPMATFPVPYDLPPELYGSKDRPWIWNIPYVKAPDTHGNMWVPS
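Steps: enzyme plus compound, 15 min RT; add biotin/phosphotyrosine-FITC oligonucleotide (15 nM final), react 5 min; add donor/acceptor beads (10 ug/ml final), 10 min; read AlphaScreen. Tdp1 at 1 nM final.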
TDP1 cell CPT – growth inhibition of DT40 Tdp1-/-;hTDP1 cells with camptothecin (screen for TDP1 inhibitors) | AID 686979 | chicken DT40 Tdp1-/-;hTDP1 cells + 20 nM CPT, ATP luminescence, 48 h | 12% of 420,000 active | Potency, µM (highest dose often 46.2 µM), without a hit: at the top dose activity change, negative = growth inhibition, actives largely listed as inhibitors; note: potency is the fitted concentration of half-maximal effect; % is set by controls: 0 for no effect and ±100 for the full control effect; nearly all actives have a fitted effect of over 55% in size
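Chicken DT40 Tdp1-/- cells stably complemented with human TDP1 were seeded at 400 cells/well in medium containing 20 nM camptothecin, exposed to pin-transferred compounds, and grown at 37 °C for at least 48 hr. Viability was read as ATP luminescence.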
IL-1B inflam inh – inhibitors of inflammasome signaling (IL-1 beta secretion). THP-1 LPS/ATP IL-1B secretion, AlphaLISA, 16 h; stronger effect = lower value. activity change, % at 57.5 µM. 4.7% of 360,000 active. AID 743279; in the data active = activity change below about -50%; inconclusive = mostly about -30% to -49%; note: % is set by controls: 0 for no effect and ±100 for the full control effect
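THP-1 cells pretreated 1 hr with compounds (up to 57.5 uM final), then stimulated with LPS (250 ng/mL final) plus ATP (1.25 mM final); secreted IL-1B measured by AlphaLISA after 16 hr, decreased signal indicating inhibition.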
DT40 TDP1 no CPT – qHTS for Inhibitors of human tyrosyl-DNA phosphodiesterase 1 (TDP1): qHTS in cells in absence of CPT; DT40 Tdp1-/- hTDP1 cells, no CPT, ATP luminescence, 48 h; Potency, µM (titrated, usually from 46.2 µM), for inactives: top-dose activity change, negative = growth inhibition, usual class: inhibitors; 15% of 420,000 active; note: potency is the fitted concentration of half-maximal effect; % is set by controls: 0 for no effect and ±100 for the full control effect; nearly all actives have a fitted effect of over 55% in size
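DT40 Tdp1-/-;hTDP1 cells, no CPT (DMSO vehicle only), 400 cells/well; compounds pin-transferred; ≥48 hr, 37 °C; CellTiter-Glo 30 min RT dark, luminescence read.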
Active calls of the source: *; [ ] = remark or other dose. In the library only some 18% were active in any assay of this set; here they are far more common. Unless noted, calls come from the whole dose curve; as a rule, active = well fitted curve in the direction sought with a large enough effect; inconclusive = small, poorly fitted or top-dose-only effect, or another doubt; inactive = no such curve, though single readings can be large; an effect the other way counts as inactive or inconclusive.

Screening CC(=O)Oc1ccccc1Cn1c(C)c(C(=O)NCc2ccc(Cl)c(Cl)c2)sc1=O returned TGFb SMAD3 inh inconclusive, HepG2 viability -1.2%, TDP1 cell CPT inconclusive, IL-1B inflam inh inconclusive and DT40 TDP1 no CPT inconclusive.
COc1ccc(S(=O)(=O)N2CCOC2CNC(=O)C(=O)NCCc2ccc(OC)c(OC)c2)cc1 (configuration not stated) was read as TGFb SMAD3 inh inconclusive, HepG2 viability -17.1%, TDP1 block 7.7%, TDP1 cell CPT 16.4µM*, IL-1B inflam inh 0.0 and DT40 TDP1 no CPT inconclusive.
For Cc1ccc(N2C(=O)c3oc4ccccc4c(=O)c3C2c2cccc(O)c2)nc1 (configuration not stated) the results were TGFb SMAD3 inh inconclusive, HepG2 viability -27.0%, TDP1 cell CPT 20.6µM*, IL-1B inflam inh -11.2 and DT40 TDP1 no CPT inconclusive.
For O=c1c2cc(Br)ccc2nc(-c2cccc(C(F)(F)F)c2)n1O the results were TGFb SMAD3 inh inconclusive, HepG2 viability 14.1µM*, TDP1 block 9.0%, TDP1 cell CPT 18.4µM*, IL-1B inflam inh 73.2 and DT40 TDP1 no CPT 10.3µM*.
`O=C(CCCN1C(=O)/C(=C/c2ccccc2Cl)SC1=S)N1CCOCC1` gave TGFb SMAD3 inh 2.8%, HepG2 viability 20.5%, TDP1 block 10.7%, TDP1 cell CPT inconclusive, IL-1B inflam inh inconclusive and DT40 TDP1 no CPT 16.4µM*.
Screening COc1cc(OC)nc(C(NC(=O)C2CCN(Cc3c[nH]c4ccccc34)CC2)c2ccc(Cl)cc2)n1 (configuration not stated) returned TGFb SMAD3 inh inconclusive, HepG2 viability 10µM*, TDP1 cell CPT inconclusive, IL-1B inflam inh -61.2* and DT40 TDP1 no CPT 18.4µM*.
`O=C(CCc1ccccc1)NCc1ccncc1` gave TGFb SMAD3 inh -12.8%, HepG2 viability -15.8%, TDP1 cell CPT -12.2%, IL-1B inflam inh 4.2 and DT40 TDP1 no CPT 9.0%.
COc1ccc(CN(C)c2ccc(-c3nc(-c4ccccc4)no3)cc2[N+](=O)[O-])cc1 was read as TGFb SMAD3 inh -4.4%, HepG2 viability -0.5%, TDP1 block 2.9%, TDP1 cell CPT inconclusive and DT40 TDP1 no CPT inconclusive.
For COc1ccc(S(=O)(=O)NCCCC(=O)Nc2ccc(Sc3ccc(N)cc3)cc2)cc1 the results were TDP1 block 17.4%.
CC(=NO)c1cc(Br)c2cccc3c2c1CC3 was read as TGFb SMAD3 inh inconclusive, HepG2 viability -36.0%, TDP1 cell CPT 3.8%, IL-1B inflam inh -8.6 and DT40 TDP1 no CPT inconclusive.
For O=C(COc1ccccc1[N+](=O)[O-])Nc1ccc(NC(=O)c2cc3ccccc3o2)cc1 the results were TGFb SMAD3 inh inconclusive, HepG2 viability -32.7%, TDP1 block 2.5%, TDP1 cell CPT 23.1µM*, IL-1B inflam inh -11.5 and DT40 TDP1 no CPT inconclusive.
Cc1ccc2c(c1)N(CC(=O)NC1CCC(C)CC1)C(=O)c1cccnc1O2 (configuration not stated) was read as TGFb SMAD3 inh inconclusive, HepG2 viability 0.5%, TDP1 cell CPT -10.6%, IL-1B inflam inh -12.4 and DT40 TDP1 no CPT -24.3%.
Screening CC(NC(=S)NC1CCC(C(C)(C)C)CC1)c1ccccc1 (configuration not stated) returned TGFb SMAD3 inh inconclusive, HepG2 viability -20.0%, TDP1 block 5.6%, TDP1 cell CPT inconclusive, IL-1B inflam inh 5.2 and DT40 TDP1 no CPT inconclusive.
`Cc1ccc(NC(=O)c2cccc(N3CCCS3(=O)=O)c2)cc1` gave TGFb SMAD3 inh -10.8%, HepG2 viability -15.4%, TDP1 block 2.6%, TDP1 cell CPT inconclusive and DT40 TDP1 no CPT -12.5%.
`CCn1cc(C(=O)NCCC(C)C)c(=O)c2cc(F)c(N3CCN(C(=O)c4ccco4)CC3)cc21` gave TGFb SMAD3 inh 5.9%, HepG2 viability -0.1%, TDP1 block -0.2%, TDP1 cell CPT 16.4µM*, IL-1B inflam inh -14.6 and DT40 TDP1 no CPT 18.4µM*.
`CCN1CCOC(=O)C1CC(=O)Nc1cc(Cl)ccc1C` (configuration not stated) gave TGFb SMAD3 inh inconclusive, HepG2 viability -3.2%, TDP1 block 1.9%, TDP1 cell CPT 7.31µM* and DT40 TDP1 no CPT 14.6µM*.
Screening COC(=O)CNC(=O)c1cccc(F)c1 returned TGFb SMAD3 inh inconclusive, HepG2 viability -1.5%, TDP1 block -0.5%, TDP1 cell CPT -2.3%, IL-1B inflam inh 19.4 and DT40 TDP1 no CPT -12.1%.
COCCCNC(=O)C(=O)Nc1cc2c3c(c1)CCC(=O)N3CCC2 was read as TGFb SMAD3 inh -1.7%, HepG2 viability 3.5%, TDP1 block 0.3%, TDP1 cell CPT 1.0%, IL-1B inflam inh -3.6 and DT40 TDP1 no CPT 13.0%.
CN(CC(=O)Nc1ccc(F)c(Cl)c1)S(=O)(=O)c1cccc2nsnc12 was read as TGFb SMAD3 inh -5.3%, HepG2 viability -2.6%, TDP1 block -2.2%, TDP1 cell CPT 20.6µM*, IL-1B inflam inh -22.3 and DT40 TDP1 no CPT 18.4µM*.
For O=C(Cn1c(=O)c2c3c(sc2n(Cc2ccccc2)c1=O)CCCC3)NCCO the results were TGFb SMAD3 inh 4.1%, HepG2 viability -20.4%, TDP1 cell CPT inconclusive, IL-1B inflam inh -6.7 and DT40 TDP1 no CPT inconclusive.
Cc1nonc1OCCN1CCN(c2ccccc2[N+](=O)[O-])CC1 was read as TGFb SMAD3 inh -1.2%, HepG2 viability 3.3%, TDP1 block 5.0%, TDP1 cell CPT -8.5%, IL-1B inflam inh 0.0 and DT40 TDP1 no CPT inconclusive.
c1ccc(Nc2nc(Nc3ccccc3)nc(-n3cccn3)n2)cc1 was read as TGFb SMAD3 inh -18.6%, HepG2 viability 0.0%, TDP1 block 0.9%, TDP1 cell CPT 7.08µM* and DT40 TDP1 no CPT 5.01µM*.
For O=C(Cn1nc(N2CCN(c3ccccc3)CC2)ccc1=O)NCc1cccc(Cl)c1 the results were TGFb SMAD3 inh -1.9%, HepG2 viability -0.7%, TDP1 block 7.9%, TDP1 cell CPT inconclusive and DT40 TDP1 no CPT inconclusive.
COCCOC(=O)c1c(-c2ccccc2)c(-c2ccccc2)nn(C)c1=O was read as TGFb SMAD3 inh -1.2%, HepG2 viability -20.7%, TDP1 block -9.3%, TDP1 cell CPT inconclusive and DT40 TDP1 no CPT 20.6µM*.
